According to PubChem BioAssay (NCI):
Compounds without any hit were thinned out: in the full panel of roughly 83,000, 20% have a hit.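 Compound tested at a single concentration for 48 hours in 96-well plates; a percent growth value below 10 was scored as active.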 Activity calls are given as the source filed them.

system: TK-10 renal; experiment: NCI-60 one-dose screen, 48 h (100 = growth as untreated, 0 = no growth, -100 = all killed); conditions: 10 µM unless noted

| Compound | growth |
| --- | --- |
| O=Cc1ccc([N+](=O)[O-])s1 | 112% (inactive) |
| CC(C)(C)n1cc(-c2ccnc(NCCCNS(=O)(=O)c3ccc(F)cc3)c2)c(-c2cccc(F)c2)n1 | 97.7% (inactive) |
| O=C1C(Cl)=C(Nc2ccc(O)cc2)C(=O)N1Cc1ccc(Cl)cc1 | 63.2% (inactive) |
| COc1cc(CNC(=O)CCCC/C=C/C(C)C)ccc1OCc1nnc(Nc2ccc([N+](=O)[O-])cc2)o1 | 84.1% (inactive) |
| O=C(N/N=C/c1ccc(F)cc1)c1ccc(C(F)(F)F)nc1Nc1cccc(C(F)(F)F)c1 | 3.93% (active) |
| CCOC(=O)c1cnc2ccccc2c1Cl | 84.4% (inactive) |
| CCCc1cc(NC)nc(S(=O)(=O)CC)n1 | 110% (inactive) |
| COc1ccc(/C=C2\C(=O)N=C3N2NC(c2cc(Br)ccc2O)C=C(C)N3c2ccccc2)cc1 (centres undefined) | 118% (inactive) |
| O=S(=O)(NCCNc1nccc(-c2c(-c3cccc(F)c3)nc3occn23)n1)c1ccc(Br)cc1 | 103% (inactive) |
| Cn1c(=O)c2[nH]c(N/N=C/c3ccccc3Br)nc2n(C)c1=O | 82.8% (inactive) |
| O=C(OCc1ccc2cccc(O)c2n1)N1CCN(C(=O)c2cc3cc(F)ccc3[nH]2)CC1 | -97.1% (active) |
| CC(=O)[C@@H]1CCC=C2CC[C@]3(C)[C@@H](CC[C@@H]4[C@@]5(C)CCCNC(C)(C)[C@@H]5CC[C@]43C)[C@H]21 | -46.6% (active) |
| O=c1oc2ccc([N+](=O)[O-])cc2cc1Br | 105% (inactive) |
| S=C(Nc1ccc(-c2nc(N3CCOCC3)c3cccn3n2)cc1)Nc1cccnc1 | 21.4% (inactive) |
